Reference: PubChem BioAssay (Tox21)
Results filed as inconclusive are left out. Where a call stands in place of a potency, no number is given. Activity calls are given as the source filed them. Unless noted, the call rests on the fitted dose curve; in most records, active means well fitted curve in the direction sought with a large enough effect in the repeat runs; inconclusive means weak or mixed curves; inactive means no such curve, though single readings can be large; an effect the other way counts as inactive or inconclusive.

How the values were obtained:
[1] = qHTS assay to identify small molecule agonists of the NFkB signaling pathway - cell viability counter screen (AID 1159515; calls by dose curve; further: series mostly up to about 61 µM; nearly all actives have a fitted effect of over 55% in size)
Method in brief: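 Parallel cytotoxicity counter screen in ME-180 cells carrying an NFkB-response-element beta-lactamase reporter, 2,000 cells/well. Compound exposure lasted 5 hr at 37 C, 5% CO2. Cell viability was quantified by CellTiter-Glo luminescence.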

[2] = qHTS assay to identify small molecule agonists of the endoplasmic reticulum stress response signaling pathway (AID 1159516; active means well fitted activation curve with a large enough effect in the signal ratio in the repeat runs, not every such curve was filed as active; the % refers to the signal ratio)
Method in brief: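 Using a HeLa line with an ESRE-driven beta-lactamase gene, agonist activity was measured by FRET substrate fluorescence (460 and 530 nm emission) after cells were treated with compounds for 5 hr at 37 C and 5% CO2.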

[3] = qHTS assay to identify small molecule agonists of the endoplasmic reticulum stress response signaling pathway - cell viability counter screen (AID 1159517; calls by dose curve;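 further: HeLa cells carrying an ER stress response element beta-lactamase reporter; series mostly up to about 61 µM; nearly all actives have a fitted effect of over 50% in size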)
Method in brief: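 ESRE-bla HeLa cells (1,500/well) were plated overnight at 37 C and exposed to compounds for 5 hr. After the 2 hr beta-lactamase substrate read, CellTiter-Glo went into the same wells, and luminescence was read after 30 min at room temperature.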

[4] = qHTS assay to identify small molecule antagonists of the retinoid-related orphan receptor gamma (ROR-gamma) signaling pathway - cell viability counter screen (AID 1159520); further: nearly all actives have a fitted effect of over 50% in size
Method in brief: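 Cytotoxicity was read from cellular ATP (CellTiter-Glo luminescence) after 16 hr at 37 C with 1 uM doxycycline induction. The inducer was added 2 hr after compound transfer to Tet-on ROR gamma CHO cells.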

[5] = biological target: Nuclear receptor ROR-gamma (Homo sapiens) (UniProt P51449); experiment: qHTS assay to identify small molecule antagonists of the retinoid-related orphan receptor gamma (ROR-gamma) signaling pathway (AID 1159521;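 further: CHO cells with doxycycline inducible ROR-gamma driving an RORE luciferase reporter; top concentration of the series differs between compounds; nearly all actives have a fitted effect of over 50% in size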)
Method in brief: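 CHO Tet-on RORγ, RORE-luc reporter. Cpd 2 h pre-incubation, then dox hyclate 1 uM final, 16 h, 37 C/5% CO2. ONE-Glo luminescence; decrease = antagonist.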

[6] = qHTS assay to identify small molecule agonists of the AP-1 signaling pathway - cell viability counter screen (AID 1159525; calls by dose curve; further: nearly all actives have a fitted effect of over 55% in size)
Method in brief: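 Intracellular ATP by Cell Titer Glo luminescence (30 min, RT) in the same ME-180 AP-1-bla wells after the 5 h compound exposure at 37 °C. Normalised to tetra n-octyl ammonium bromide and DMSO controls.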

[7] = qHTS assay to identify small molecule agonists of the AP-1 signaling pathway (AID 1159526; calls by dose curve)
[8] = biological target: Retinoic acid receptor RXR-alpha (Homo sapiens) (UniProt P19793); experiment: qHTS assay to identify small molecule agonists of the RXR signaling pathway (AID 1159527; calls by dose curve; further: nearly all actives have a fitted effect of over 35% in size; further: potency means the concentration at half of the fitted maximal effect)
Method in brief: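 Read-out: beta-lactamase FRET ratio (405 nm excitation, 460 and 530 nm emission) after 2 hr substrate loading at room temperature. Cells were RXR-alpha-UAS-bla HEK 293T treated with compounds for 16 hr in 2% charcoal-stripped FBS medium.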

[9] = qHTS assay to identify small molecule agonists of the RXR signaling pathway - cell viability counter screen (AID 1159529); further: series mostly up to about 77 µM; nearly all actives have a fitted effect of over 50% in size
Method in brief: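 HEK 293T RXRa-bla cells, 2% CS-FBS; 5 h settle; cpd 16 h 37 C, 5% CO2; CellTiter-Glo 30 min RT, luminescence. Tetraoctyl ammonium bromide as positive control.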

[10] = qHTS assay to identify small molecule antagonists of the retinoid acid receptor (RAR) signaling pathway - cell viability counter screen (AID 1159551); further: nearly all actives have a fitted effect of over 35% in size
Method in brief: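 ATP-based viability, C3RL4 cells, 6 h at 37 C with 1 uM final retinol co-added after compound; luminescence read 30 min post CellTiter-Glo, RT.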

[11] = qHTS assay to identify small molecule antagonists of the retinoic acid receptor (RAR) signaling pathway (AID 1159552; further: nearly all actives have a fitted effect of over 50% in size)
Method in brief: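 Cells of the C3RL4 line were seeded, incubated overnight, then dosed with compounds in DMSO followed immediately by retinol (1 uM final). Six hours later luciferase detection reagent went in; signal was measured after 30 min at RT.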

[12] = qHTS assay to identify small molecule agonists of the retinoic acid receptor (RAR) signaling pathway (AID 1159553)
Method in brief: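 Quantitative high-throughput format: the Tox21 10K library was tested on C3RL4 RARE-luciferase cells for 6 hr at 37 C and 5% CO2, with luminescence measured after a 30 min room-temperature reagent step.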

[13] = qHTS assay to identify small molecule antagonists of the estrogen related receptor (ERR) signaling pathway from Tox21 library - cell viability counter screen (AID 1224834); further: nearly all actives have a fitted effect of over 30% in size
Method in brief: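 Compounds in DMSO were pinned onto ERR cells that had been incubated for 6 h, and the plates were held at 37 C for 17.5 h. CellTiter-Fluor reagent was then added and fluorescence was measured after 30 min.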

[14] = biological target: Luciferin 4-monooxygenase (Photinus pyralis) (UniProt P08659); experiment: qHTS assay to identify small molecule inhibitors of firefly luciferase (AID 1224835); further: series mostly up to about 120 µM; nearly all actives have a fitted effect of over 25% in size
Method in brief: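 Inhibition of purified Photinus luciferase is measured by luminescence. Substrate levels (D-luciferin, ATP) sit at their KM values. Each compound is tested in a concentration series.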

[15] = qHTS assay to identify small molecule agonists of the constitutive androstane receptor (CAR) signaling pathway - cell viability counter screen (AID 1224836); further: series mostly up to about 92 µM; nearly all actives have a fitted effect of over 45% in size
Method in brief: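 HepG2-CYP2B6-hCAR, 2500 cells/well, 4 h pre-incubation; cpd 15 conc + PK11195 0.75 uM final; 23 h, 37 C/5% CO2; CellTiter-Fluor, fluorescence.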

[16] = qHTS assay to identify small molecule antagonists of the constitutive androstane receptor (CAR) signaling pathway - cell viability counter screen (AID 1224837); further: series mostly up to about 92 µM; nearly all actives have a fitted effect of over 45% in size
Method in brief: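 Cells are seeded, rested 4 hr at 37 C/5% CO2, dosed with compound (15-point series) and 50 nM CITCO, incubated a further 23 hr, and then CellTiter-Fluor reagent is added before fluorescence is read. The line is HepG2 with stable hCAR and CYP2B6-2.2kb.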

[17] = qHTS assay to identify small molecule antagonists of the estrogen related receptor signaling pathway with the pleiotropic PPARgamma coactivator (PGC) from Tox21 10K library - cell viability counter screen (AID 1224840; active means well fitted cell-killing curve with a large enough effect in the repeat runs, not every such curve was filed as active; further: nearly all actives have a fitted effect of over 40% in size)
Method in brief: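 Cell viability is measured by CellTiter-Fluor fluorescence in PGC/ERR cells that receive compounds after a 6-hour attachment period and are then incubated 17.5 hours at 37 C.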

[18] = qHTS assay to identify small molecule antagonists of the vitamin D receptor (VDR) signaling pathway - cell viability counter screen (AID 743225); further: nearly all actives have a fitted effect of over 50% in size
Method in brief: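 Read-out: CellTiter-Glo luminescence measured 30 min after reagent addition at room temperature. Cells were VDR-bla HEK 293T exposed 16 h at 37C, 5% CO2, to compound with 3 nM final calcitriol agonist.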

Retinoic acid receptor RXR-alpha (Homo sapiens), sequence (P19793 whole entry, looked up): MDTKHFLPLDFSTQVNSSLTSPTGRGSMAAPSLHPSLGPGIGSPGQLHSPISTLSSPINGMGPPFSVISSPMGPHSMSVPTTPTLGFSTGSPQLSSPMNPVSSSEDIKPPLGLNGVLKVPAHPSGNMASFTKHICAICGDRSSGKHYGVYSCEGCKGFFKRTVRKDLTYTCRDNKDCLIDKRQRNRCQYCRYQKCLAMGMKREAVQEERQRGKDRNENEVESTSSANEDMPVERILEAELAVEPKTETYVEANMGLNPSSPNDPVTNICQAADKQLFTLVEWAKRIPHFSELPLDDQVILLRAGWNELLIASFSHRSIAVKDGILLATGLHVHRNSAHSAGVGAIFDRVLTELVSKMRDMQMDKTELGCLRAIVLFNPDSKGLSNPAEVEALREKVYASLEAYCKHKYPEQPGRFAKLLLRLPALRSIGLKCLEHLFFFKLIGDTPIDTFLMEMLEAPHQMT
Luciferin 4-monooxygenase (Photinus pyralis), sequence (P08659 whole entry, looked up): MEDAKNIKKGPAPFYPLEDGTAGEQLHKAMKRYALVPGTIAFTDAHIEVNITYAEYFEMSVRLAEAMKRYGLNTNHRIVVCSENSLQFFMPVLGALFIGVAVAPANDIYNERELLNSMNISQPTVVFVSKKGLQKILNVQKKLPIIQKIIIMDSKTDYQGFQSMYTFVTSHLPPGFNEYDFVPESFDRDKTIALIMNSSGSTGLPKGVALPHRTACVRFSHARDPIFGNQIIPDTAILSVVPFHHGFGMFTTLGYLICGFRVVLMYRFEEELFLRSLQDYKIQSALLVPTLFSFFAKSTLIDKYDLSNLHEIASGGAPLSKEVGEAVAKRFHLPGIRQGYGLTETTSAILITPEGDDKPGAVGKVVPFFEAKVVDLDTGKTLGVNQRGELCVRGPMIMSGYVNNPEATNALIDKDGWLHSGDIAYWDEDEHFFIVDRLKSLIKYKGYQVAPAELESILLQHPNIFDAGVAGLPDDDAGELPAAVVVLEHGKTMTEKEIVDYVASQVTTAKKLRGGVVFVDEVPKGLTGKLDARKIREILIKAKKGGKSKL

Compound | outcome [1] | Potency [2] | outcome [3] | outcome [4] | outcome [5] | outcome [6] | Potency [7] | Potency [8] | Potency [9] | outcome [10] | outcome [11] | Potency [12] | outcome [13] | Potency [14] | outcome [15] | outcome [16] | outcome [17] | outcome [18]
CC(C)c1cc(C(C)C)cc(C(C)C)c1 | inactive | inactive | inactive | inactive | inactive | inactive | inactive | 15.5 µM (active) | inactive | inactive | inactive | inactive | inactive | inactive | inactive | inactive | inactive | –
O=C(CCBr)N1CCN(C(=O)CCBr)CC1 | inactive | inactive | inactive | inactive | inactive | inactive | inactive | inactive | inactive | inactive | inactive | inactive | inactive | inactive | inactive | inactive | inactive | inactive
CCCCCC(CC)OC(=O)CCCOc1ccc(Cl)cc1Cl (stereo not drawn) | inactive | inactive | inactive | inactive | inactive | inactive | inactive | 4.35 µM (active) | inactive | inactive | inactive | inactive | inactive | inactive | inactive | inactive | inactive | inactive
CCN1CCN(C(=O)N[C@@H](C(=O)N[C@@H]2C(=O)N3[C@@H]2SC(C)(C)[C@H]3C(=O)O)c2ccccc2)C(=O)C1=O | inactive | inactive | inactive | inactive | inactive | inactive | inactive | inactive | inactive | inactive | inactive | inactive | inactive | inactive | inactive | inactive | inactive | inactive
CC(=O)Nc1ccc(S(=O)(=O)Nc2cc(C)on2)cc1 | inactive | inactive | inactive | inactive | inactive | inactive | inactive | inactive | inactive | inactive | inactive | inactive | inactive | inactive | inactive | inactive | inactive | inactive
COCc1nnc(-c2ccc[n+]([O-])c2)n1-c1c(Cl)c(Cl)cc2[nH]c(=O)c(=O)[nH]c12 | inactive | inactive | inactive | inactive | inactive | inactive | inactive | inactive | inactive | inactive | inactive | inactive | inactive | inactive | inactive | inactive | inactive | –
CC(C)(C)C(=O)CC(=O)C(C)(C)C | inactive | inactive | inactive | inactive | inactive | inactive | inactive | inactive | inactive | inactive | inactive | inactive | inactive | inactive | inactive | inactive | inactive | –
